Experimental data as given in the supplement of paper PMC10849652.
About 7,900 targets were measured; listed, in parts, are those with a hit and a random draw of the rest. About 0.6% of all pairs of compound and target were hits. Values without a mark were called inactive.

What was measured:
Assay in all cases: log2 fold change, soluble protein after heating vs DMSO (PISA); higher = thermal stabilisation; K562 cells, 10 uM, 30 min; active = over 0.2 and 3.5 SD of the protein, either way, in both replicates (recomputed)
[1] = compound: CC1=C(C=C(C=C1)NC(=O)C2=CC(=CC=C2)C(C)(C)C#N)NC3=CC4=C(C=C3)N=CN(C4=O)C
Summary of the method: (§1)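 K562 cells at 2×10^6 cells/mL were exposed to 10 μM compound for 30 min, then aliquots were heated for 3 min across 48°C-58°C, pooled, and extracted in PBS containing 0.5% NP-40 at 4°C. The supernatant after 21,000xg for 90 min was taken as soluble protein and measured by TMTpro 16plex LC-MS/MS with channel sums equalised. Thermal stability is reported relative to control samples, with values from duplicates. Fold changes are given on a log2 scale.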

[2] = compound: CC1=C(C=C(C=C1)NC(=O)C2=CC(=CC=C2)N(C)C)NC(=O)C3=CC=C(C=C3)O
Summary of the method: as §1

[3] = compound: CC1=CC=C(C=C1)SC2=C3C=C(SC3=CN=C2)C(=O)N
Summary of the method: as §1

[4] = compound: CC1=NC(=CC=C1)C2=C(N=C(N2)C(C)(C)C)C3=CC4=NC=CN=C4C=C3
Summary of the method: as §1

[5] = compound: CCCCN(Cc1ccc(C(=O)NO)cc1)C(=O)Nc1ccccc1 [Nexturastat A]
Summary of the method: as §1

[6] = compound: CCCS(=O)(=O)Nc1ccc(F)c(C(=O)c2c[nH]c3ncc(-c4ccc(Cl)cc4)cc23)c1F [vemurafenib]
Summary of the method: as §1

[7] = compound: CCCS(=O)(=O)Nc1ccc(F)c(C(=O)c2c[nH]c3ncc(Cl)cc23)c1F
Summary of the method: as §1

[8] = compound: CCCc1cc(C)[nH]c(=O)c1CNC(=O)c1cc(-c2ccnc(N3CCN(C)CC3)c2)cc2c1cnn2C(C)C
Summary of the method: as §1

[9] = compound: CCN(CC)Cc1ccc2cc(COC(=O)Nc3ccc(C(=O)NO)cc3)ccc2c1 [givinostat]
Summary of the method: as §1

[10] = compound: CCN(CCCOc1ccc2c(Nc3cc(CC(=O)Nc4cccc(F)c4)[nH]n3)ncnc2c1)CCOP(=O)(O)O [barasertib]
Summary of the method: as §1

Sequence of UniProt Q9UMR5 (Q9UMR5 whole entry, looked up): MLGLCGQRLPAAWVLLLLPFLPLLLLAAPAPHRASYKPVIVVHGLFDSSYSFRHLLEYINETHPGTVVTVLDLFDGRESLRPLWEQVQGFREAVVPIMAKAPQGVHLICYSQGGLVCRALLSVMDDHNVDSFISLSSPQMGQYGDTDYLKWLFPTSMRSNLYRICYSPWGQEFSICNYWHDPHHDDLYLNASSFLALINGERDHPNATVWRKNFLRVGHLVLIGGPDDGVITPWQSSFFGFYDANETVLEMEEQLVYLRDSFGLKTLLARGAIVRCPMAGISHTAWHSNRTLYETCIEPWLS
Sequence of UniProt P28072 (P28072 whole entry, looked up): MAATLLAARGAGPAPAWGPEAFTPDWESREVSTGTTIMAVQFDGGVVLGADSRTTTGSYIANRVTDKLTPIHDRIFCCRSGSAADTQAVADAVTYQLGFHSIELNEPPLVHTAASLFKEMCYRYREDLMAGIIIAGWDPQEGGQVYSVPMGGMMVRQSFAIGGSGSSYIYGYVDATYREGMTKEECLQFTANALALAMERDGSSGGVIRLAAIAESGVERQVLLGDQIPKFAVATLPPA
Sequence of UniProt Q5JRX3 (Q5JRX3 whole entry, looked up): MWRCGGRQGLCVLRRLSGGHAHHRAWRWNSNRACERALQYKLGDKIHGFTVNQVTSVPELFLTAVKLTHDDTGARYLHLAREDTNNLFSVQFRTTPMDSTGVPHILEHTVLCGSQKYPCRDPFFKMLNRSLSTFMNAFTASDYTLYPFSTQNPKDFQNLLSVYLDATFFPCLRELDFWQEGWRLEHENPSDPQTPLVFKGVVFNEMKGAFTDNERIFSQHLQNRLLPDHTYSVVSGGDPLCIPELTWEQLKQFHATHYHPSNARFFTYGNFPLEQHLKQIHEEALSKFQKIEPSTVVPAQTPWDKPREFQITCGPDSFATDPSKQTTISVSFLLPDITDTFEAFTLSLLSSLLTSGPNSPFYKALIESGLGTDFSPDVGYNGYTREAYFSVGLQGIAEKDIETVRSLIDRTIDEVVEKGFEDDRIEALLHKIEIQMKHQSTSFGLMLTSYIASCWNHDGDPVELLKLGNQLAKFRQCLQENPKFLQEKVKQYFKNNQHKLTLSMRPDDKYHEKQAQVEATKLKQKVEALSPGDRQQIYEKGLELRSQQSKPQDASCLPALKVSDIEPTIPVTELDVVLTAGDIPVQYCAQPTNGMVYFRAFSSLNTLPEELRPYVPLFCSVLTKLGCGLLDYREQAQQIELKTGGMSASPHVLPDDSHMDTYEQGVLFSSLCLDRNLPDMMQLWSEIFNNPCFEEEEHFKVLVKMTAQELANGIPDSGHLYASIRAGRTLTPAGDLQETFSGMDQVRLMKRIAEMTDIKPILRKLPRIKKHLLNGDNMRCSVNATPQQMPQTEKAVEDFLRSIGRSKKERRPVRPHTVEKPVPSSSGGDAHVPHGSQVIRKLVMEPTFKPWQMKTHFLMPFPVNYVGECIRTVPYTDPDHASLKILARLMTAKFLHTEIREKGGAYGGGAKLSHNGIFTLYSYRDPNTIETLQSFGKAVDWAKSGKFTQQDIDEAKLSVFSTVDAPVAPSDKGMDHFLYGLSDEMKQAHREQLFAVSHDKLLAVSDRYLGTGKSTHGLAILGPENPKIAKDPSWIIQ
Sequence of UniProt O15067 (O15067 whole entry, looked up): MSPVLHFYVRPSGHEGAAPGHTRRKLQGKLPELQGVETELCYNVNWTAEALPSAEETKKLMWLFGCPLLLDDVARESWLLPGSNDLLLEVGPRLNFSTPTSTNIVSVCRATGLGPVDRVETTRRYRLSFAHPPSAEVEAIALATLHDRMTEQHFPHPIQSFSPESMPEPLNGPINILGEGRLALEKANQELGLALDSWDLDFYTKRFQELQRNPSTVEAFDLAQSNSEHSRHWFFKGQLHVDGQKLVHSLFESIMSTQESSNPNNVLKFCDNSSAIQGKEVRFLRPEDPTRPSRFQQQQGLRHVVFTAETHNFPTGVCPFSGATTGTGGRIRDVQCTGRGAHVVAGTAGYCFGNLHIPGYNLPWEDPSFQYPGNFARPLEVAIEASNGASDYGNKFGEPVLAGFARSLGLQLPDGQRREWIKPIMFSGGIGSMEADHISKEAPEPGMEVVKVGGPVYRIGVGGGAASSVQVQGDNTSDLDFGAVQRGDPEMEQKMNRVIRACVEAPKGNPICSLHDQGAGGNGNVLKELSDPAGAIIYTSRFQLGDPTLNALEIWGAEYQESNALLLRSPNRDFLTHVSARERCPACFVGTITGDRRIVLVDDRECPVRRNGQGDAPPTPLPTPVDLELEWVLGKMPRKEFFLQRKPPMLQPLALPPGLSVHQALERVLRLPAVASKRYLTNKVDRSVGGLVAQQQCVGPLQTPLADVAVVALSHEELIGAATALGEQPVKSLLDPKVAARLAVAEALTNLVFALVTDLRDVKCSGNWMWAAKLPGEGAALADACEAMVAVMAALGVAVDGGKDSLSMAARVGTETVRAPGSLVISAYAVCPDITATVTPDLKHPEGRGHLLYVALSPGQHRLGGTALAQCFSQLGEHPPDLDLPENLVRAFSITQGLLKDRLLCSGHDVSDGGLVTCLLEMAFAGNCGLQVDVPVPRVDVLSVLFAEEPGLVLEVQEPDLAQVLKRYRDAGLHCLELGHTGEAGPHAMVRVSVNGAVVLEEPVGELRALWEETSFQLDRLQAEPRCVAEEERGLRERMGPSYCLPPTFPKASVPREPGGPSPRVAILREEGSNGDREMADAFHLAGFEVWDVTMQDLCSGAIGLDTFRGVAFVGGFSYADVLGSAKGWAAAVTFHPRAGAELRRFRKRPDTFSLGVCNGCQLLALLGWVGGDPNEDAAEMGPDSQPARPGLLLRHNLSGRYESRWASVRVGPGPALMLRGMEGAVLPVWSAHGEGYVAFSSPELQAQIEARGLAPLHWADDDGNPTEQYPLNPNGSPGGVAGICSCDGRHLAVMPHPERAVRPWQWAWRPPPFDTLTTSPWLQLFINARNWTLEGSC
Sequence of UniProt Q9H307 (Q9H307 whole entry, looked up): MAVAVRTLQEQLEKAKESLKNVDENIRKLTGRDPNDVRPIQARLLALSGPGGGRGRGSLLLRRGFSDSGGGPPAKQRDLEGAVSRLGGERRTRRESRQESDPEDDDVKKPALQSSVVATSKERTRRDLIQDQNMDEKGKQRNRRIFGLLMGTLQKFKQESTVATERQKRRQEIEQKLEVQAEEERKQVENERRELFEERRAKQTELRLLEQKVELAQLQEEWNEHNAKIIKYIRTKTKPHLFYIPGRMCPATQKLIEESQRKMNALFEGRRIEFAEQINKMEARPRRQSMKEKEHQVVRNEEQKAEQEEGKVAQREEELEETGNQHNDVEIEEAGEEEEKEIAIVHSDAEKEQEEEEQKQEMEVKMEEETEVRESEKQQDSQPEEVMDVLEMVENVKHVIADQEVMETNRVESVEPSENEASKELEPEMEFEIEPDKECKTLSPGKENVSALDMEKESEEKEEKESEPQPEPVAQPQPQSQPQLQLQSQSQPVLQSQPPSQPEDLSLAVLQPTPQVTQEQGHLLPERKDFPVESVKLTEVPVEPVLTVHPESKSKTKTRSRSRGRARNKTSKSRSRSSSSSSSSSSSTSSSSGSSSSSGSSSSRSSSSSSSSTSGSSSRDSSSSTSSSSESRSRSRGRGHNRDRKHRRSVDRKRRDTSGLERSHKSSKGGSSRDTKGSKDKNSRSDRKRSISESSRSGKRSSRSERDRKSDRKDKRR
Sequence of UniProt Q92871 (Q92871 whole entry, looked up): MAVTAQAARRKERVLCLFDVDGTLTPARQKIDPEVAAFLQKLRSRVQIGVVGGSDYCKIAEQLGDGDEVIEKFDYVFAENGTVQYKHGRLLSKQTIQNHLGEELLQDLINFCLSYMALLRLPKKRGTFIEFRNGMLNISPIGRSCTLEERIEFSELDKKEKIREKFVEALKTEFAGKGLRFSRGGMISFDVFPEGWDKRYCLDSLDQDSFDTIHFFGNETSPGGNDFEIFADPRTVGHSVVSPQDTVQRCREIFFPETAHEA
Sequence of UniProt P14618 (P14618 whole entry, looked up): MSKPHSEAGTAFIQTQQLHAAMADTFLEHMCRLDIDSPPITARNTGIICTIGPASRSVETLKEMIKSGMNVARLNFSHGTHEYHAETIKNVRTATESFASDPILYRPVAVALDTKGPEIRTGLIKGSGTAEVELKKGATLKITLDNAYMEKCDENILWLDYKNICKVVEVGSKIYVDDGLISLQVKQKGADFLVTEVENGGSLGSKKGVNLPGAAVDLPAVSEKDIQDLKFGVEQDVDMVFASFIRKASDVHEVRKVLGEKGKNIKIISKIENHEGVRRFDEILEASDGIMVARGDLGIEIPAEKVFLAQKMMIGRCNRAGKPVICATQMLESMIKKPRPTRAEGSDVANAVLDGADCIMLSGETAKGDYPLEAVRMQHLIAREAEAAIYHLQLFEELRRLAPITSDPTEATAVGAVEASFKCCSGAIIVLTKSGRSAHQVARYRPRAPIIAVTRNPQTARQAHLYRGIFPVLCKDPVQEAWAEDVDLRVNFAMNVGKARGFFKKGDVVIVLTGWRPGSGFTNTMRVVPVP
Sequence of UniProt Q8N8N7 (Q8N8N7 whole entry, looked up): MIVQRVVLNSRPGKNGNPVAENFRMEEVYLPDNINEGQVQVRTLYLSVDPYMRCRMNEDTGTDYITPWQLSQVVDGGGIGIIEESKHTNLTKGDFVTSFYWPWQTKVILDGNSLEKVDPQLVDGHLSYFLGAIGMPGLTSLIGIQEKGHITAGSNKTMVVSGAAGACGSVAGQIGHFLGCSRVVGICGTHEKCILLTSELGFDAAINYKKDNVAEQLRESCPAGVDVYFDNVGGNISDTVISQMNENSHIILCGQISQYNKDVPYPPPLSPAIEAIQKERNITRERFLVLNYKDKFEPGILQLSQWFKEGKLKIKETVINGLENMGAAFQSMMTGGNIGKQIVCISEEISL
Sequence of UniProt P53801 (P53801 whole entry, looked up): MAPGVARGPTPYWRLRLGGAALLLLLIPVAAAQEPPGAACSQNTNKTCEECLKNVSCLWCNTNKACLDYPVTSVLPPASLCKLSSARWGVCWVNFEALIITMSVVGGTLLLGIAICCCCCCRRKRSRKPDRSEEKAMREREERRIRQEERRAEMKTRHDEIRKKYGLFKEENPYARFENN

Target	log2 fold change [1]	log2 fold change [2]	log2 fold change [3]	log2 fold change [4]	log2 fold change [5]	log2 fold change [6]	log2 fold change [7]	log2 fold change [8]	log2 fold change [9]	log2 fold change [10]
POLA2 (UniProt Q14181)	0.073	0.044	-0.037	0.061	-0.011	0.034	0.048	-0.02	0.021	0.021
PLIN2 (UniProt Q99541)	0.069	0.018	0.109	0.022	0.082	0.01	0.042	-0.12	-0.014	0.013
PPT2 isoform 3 (UniProt Q9UMR5)	-0.064	-0.002	0.025	0.078	0	-0.001	0.052	0.002	0.041	-0.017
POGZ (UniProt Q7Z3K3)	0.037	-0.025	0.028	0.008	-0.127	0.122	-0.024	–	-0.142	–
PHKA1 (UniProt P46020)	-0.027	-0.155	-0.062	-0.033	0.047	–	0.019	0.076	-0.024	-0.133
PLEKHM2 (UniProt Q8IWE5)	0.064	0.035	0.052	-0.011	-0.028	0.075	0.124	0.038	0.177	0.076
POLR2B (UniProt P30876)	0.009	-0.044	0.041	0.016	0.054	0.006	0.041	0.005	-0.005	0.008
PDE2A (UniProt O00408)	-0.041	0.007	0.041	-0.019	-0.054	0.013	0.036	-0.012	-0.043	0.011
PRKD3 (UniProt O94806)	0.096	-0.052	–	-0.012	–	0.294	–	0.115	-0.008	0.086
PFAS (UniProt O15067)	-0.056	-0.119	0.172	0.002	-0.081	0.032	-0.003	-0.039	0.05	0.061
PTPA (UniProt A6PVN8)	0.062	-0.128	-0.15	–	-0.038	-0.065	-0.11	0.038	-0.857 (active)	0.01
PTGES3 (UniProt Q15185)	0.039	-0.073	0.044	0.078	-0.046	0.032	0.111	0.034	0.026	0.064
PNN (UniProt Q9H307)	-0.101	0.084	0.003	0.011	0.03	–	0.04	0.004	0.121	0.027
PDIK1L (UniProt Q8N165)	-0.079	0.031	-0.265	0.068	-0.077	0.026	0	0.03	0.034	0.055
PMM1 (UniProt Q92871)	-0.164	0.007	-0.037	0.027	-0.037	-0.007	-0.012	-0.165	-0.013	-0.003
POLR2K (UniProt P53803)	-0.036	0.065	0.056	0.024	-0.162	-0.001	-0.024	0.075	-0.137	0.023
PITRM1 isoform 2 (UniProt Q5JRX3)	0.21	-0.064	0.047	0.073	-0.152	0.002	-0.002	0.018	-0.047	-0.03
PTTG1IP (UniProt P53801)	0.122	–	-0.107	-0.062	-0.024	-0.059	0.02	0.008	-0.124	-0.025
PKM isoform 2 (UniProt P14618)	-0.13	-0.082	0.049	0.033	0.267	0.088	0.094	0.056	–	-0.005
PTGR2 (UniProt Q8N8N7)	-0.022	-0.058	0.022	-0.056	-0.175	-0.022	-0.021	0.234	0.139	0
PSMB6 (UniProt P28072)	0.002	0.306	-0.036	-0.001	-0.019	-0.038	-0.062	-0.024	-0.025	-0.04
PUF60 (UniProt Q9UHX1)	0.046	-0.018	0.043	0.022	-0.003	0.034	0.14	0.009	0.022	0.025
PDSS2 (UniProt Q86YH6)	-0.215	0.017	0.093	-0.083	-0.126	-0.03	0.244	–	-0.046	0.027
PI4K2B (UniProt Q8TCG2)	-0.082	-0.002	–	-0.013	–	0.059	–	0.144	0.019	0.146
POLB (UniProt P06746)	0.086	-0.211	0.009	–	0.189	–	0.178	–	-0.026	–
PIK3CD (UniProt O00329)	0.042	0.079	0.018	-0.04	-0.1	-0.051	-0.156	–	-0.013	0.096
